# Experimental data published in PubChem BioAssay.
# Records with an inconclusive call do not appear. Active and inactive are the calls of the source. Unless noted, no stated cut-off is given here; in the data, active means inhibition above about 80%; inactive means the rest.
# Legend:
# [1] = viability loss in pontine glioma line – cell-based, SU-DIPG-XVII, MIPE5.0, CellTiter-Glo, qHTS, dose response (AID 1347060; cut-off not given, nearly all actives have AC50 up to about 26 µM;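 further: cells exposed to compound for 48 hours before viability readout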); settings: CellTiter-Glo ATP luminescence
# [2] = viability loss in pontine glioma line – cell-based, SU-DIPG-XIII, MIPE5.0, CellTiter-Glo, qHTS, dose response (AID 1347064; cut-off not given, nearly all actives have AC50 up to about 23 µM;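 further: cells exposed to compound for 48 hours before the viability read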); settings: CellTiter-Glo ATP luminescence
# [3] = viability loss in pontine glioma line – cell-based, SU-DIPG-XXV, MIPE5.0, CellTiter-Glo, qHTS, dose response (AID 1347065; cut-off not given, nearly all actives have AC50 up to about 26 µM;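 further: cells exposed to compound for 48 hours before ATP readout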); settings: CellTiter-Glo ATP luminescence
# [4] = JHH-DIPG-1 glioma cell viability, MIPE5.0 library, CellTiter-Glo luminescence, qHTS (AID 1347067; cut-off not given, nearly all actives have AC50 up to about 26 µM;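 further: cells exposed to compound for 48 hours before readout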); settings: JHH-DIPG-1 glioma viability, CellTiter-Glo ATP luminescence
# [5] = growth inhibition of DIPG cells – cell-based, MIPE5.0 library, qHTS (AID 1347068; cut-off not given, nearly all actives have IC50 up to about 30 µM;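 further: cells exposed to compound for 48 hours before viability readout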); settings: SU-DIPG-XXV viability
# [6] = viability loss with induced miR-34 in A549 – imaging, A549 dox-inducible miR-34, nuclei and caspase counts, primary screen (AID 1347080;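 active means compounds whose cell count with miR-34 switched on is under 0.7 times the count with it off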); settings: A549 miR-34 inducible, Hoechst nuclei count, 48 h
# [7] = MELAS cybrid and Rieske KO viability enhancers – cell-based, MELAS cybrids, Rieske KO mouse fibroblasts, CellTiter-Glo, primary screen (AID 1508586;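 active means mean z-score across replicates of 1.96 or higher in either the MELAS or the Rieske mutant cell line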;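 further: z relative to plate mean and SD of compound and empty wells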); settings: low glucose
# [8] = growth inhibition, single agent or in combination, cell-based, chromothripsis tumors, cisplatin or BGB combos (AID 1671449); settings: LFS_MB_P medulloblastoma cells;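 further: cells exposed for 96 hours; 0% = vehicle DMSO and 100% = killing by high DMSO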
# [9] = growth inhibition, single agent and combos, cell-based, chromothripsis tumors, cisplatin or BGB combos (AID 1671450); settings: HDN33 neuroblastoma cells, stronger effect = higher value;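 further: cells exposed to compound for four days; 0% = vehicle DMSO and 100% = cell killing by high DMSO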
# [10] = growth inhibition, single agents and combos, ICB984, cell-based, cisplatin or BGB combos, synergistic combos for chromothripsis tumors (AID 1671451; call rule not given here;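 further: cells exposed for 96 hours before readout; 0% = vehicle DMSO and 100% = killing by high DMSO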); settings: ICB984 medulloblastoma cells, drug combinations, stronger effect = higher value
# [11] = growth inhibition, single agents and combos, LFS_MB_1R, cell-based, cisplatin or BGB combos, synergistic combos for chromothripsis tumors (AID 1671452); settings: LFS_MB_1R medulloblastoma cells, stronger effect = higher value;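 further: cells exposed for 96 hours before readout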
# [12] = growth inhibition, single agents and combos, HTB85, cell-based, BGB or cisplatin IC20 combos, synergistic combos for chromothripsis tumors (AID 1671453); settings: HTB85 osteosarcoma cells, drug combinations, stronger effect = higher value;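 further: cells exposed for 96 hours before readout; 0% = vehicle DMSO and 100% = high DMSO killing control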
# [13] = growth inhibition, single agents and combos, CRL2098, cell-based, BGB or cisplatin IC20 combos, synergistic combos for chromothripsis tumors (AID 1671454); settings: CRL2098 osteosarcoma cells, drug combinations, stronger effect = higher value;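 further: cells exposed for 96 h before readout; 0% = vehicle DMSO and 100% = killing by high DMSO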
# [14] = growth inhibition, single agents and combos, HD-MB03, cell-based, BGB or cisplatin IC20 combos, synergistic combos for chromothripsis tumors (AID 1671455; in the data active means inhibition above about 83%;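 further: 0% = vehicle DMSO and 100% = high DMSO as cytotoxic control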); settings: HD-MB03 medulloblastoma cells, stronger effect = higher value
# [15] = growth inhibition, single agents and combos, UWB1.289, cell-based, BGB or cisplatin combos, synergistic combos for chromothripsis tumors (AID 1671456); settings: UWB1.289 ovarian carcinoma cells, stronger effect = higher value;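 further: cells exposed to compound for four days; 0% = vehicle DMSO and 100% = killing by high DMSO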
# [16] = growth inhibition, MDA-MB-436, cell-based, BGB or cisplatin combos, synergistic combos for chromothripsis tumors (AID 1671458; call rule not given here;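 further: cells exposed for 96 hours; 0% = vehicle DMSO and 100% = killing by high DMSO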); settings: MDA-MB-436 breast carcinoma growth inhibition, drug combinations, stronger effect = higher value
# [17] = BT084 cell growth, single and combined drugs, ICGC_MB145, cisplatin and BGB IC40 combos (AID 1671461); settings: BT084 medulloblastoma cells, drug combinations, stronger effect = higher value;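 further: cells exposed to drugs for 96 hours; 0% = vehicle DMSO and 100% = high DMSO full killing control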
# [18] = RCMB18 cell growth, single agent and combined, cisplatin and BGB IC40 combos (AID 1671462); settings: RCMB18 medulloblastoma cells, stronger effect = higher value;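 further: cells exposed to compound for four days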
# [19] = CRL1545 cell growth, single agent and combined, cisplatin and BGB IC20 combos (AID 1671464); settings: CRL1545 osteosarcoma cells, stronger effect = higher value;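 further: cells exposed to compound for 96 hours before readout; 0% = vehicle DMSO and 100% = high DMSO killing control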
# [20] = measured here: combination with BGB IC40, at 0.05 µM
# [21] = measured here: with BGB IC20 combination, at 0.5 µM
# [22] = measured here: with cisplatin IC20 combination, at 0.5 µM
# [23] = measured here: combination with cisplatin, at 0.5 µM
smiles,measurement,setting,value
CC(=O)Nc1ccc(C(=O)Nc2ccccc2N)cc1,AC50,[1],13.2 µM (active)
same,AC50,[2],9.34 µM (active)
same,AC50,[3],9.34 µM (active)
same,AC50,[4],10.5 µM (active)
same,IC50,[5],10.5 µM (active)
same,fold change,"[6]; stronger effect = lower value, cell number ratio, induced over uninduced",0.986 (inactive)
same,fold change,[6]; measured here: relative caspase fold change +Dox/-Dox,1.15
same,cell count,"[6]; measured here: total cells with miR-34 induction, stronger effect = lower value",4760
same,cell count,[6]; measured here: total cells without miR-34 induction,4820
same,z-score,"[7]; MELAS cybrid survival, CellTiter-Glo 48 h, stronger effect = higher value",-0.168 (inactive)
same,z-score,"[7]; Rieske KO mouse fibroblast survival, CellTiter-Glo 72 h",-0.712
same,inhibition,"[8]; at 0.5 µM, stronger effect = higher value",88.2% (active)
same,inhibition,"[8]; measured here: combination with BGB IC20, at 0.005 µM",-32.9%
same,inhibition,"[8]; measured here: combination with BGB IC40, at 0.005 µM",90.3%
same,inhibition,[8]; [20],-22.7%
same,inhibition,"[8]; measured here: combination with cisplatin, at 0.5 µM, stronger effect = higher value",113%
same,inhibition,"[8]; measured here: combination with cisplatin, at 5 µM, stronger effect = higher value",85.2%
same,inhibition,"[9]; BGB combo, at 5 µM",47.2%
same,inhibition,[9]; at 0.5 µM,8.49% (inactive)
same,inhibition,"[9]; cisplatin combo, at 5 µM",53.7%
same,inhibition,[9]; [21],4.99%
same,inhibition,[9]; [22],18.6%
same,inhibition,"[9]; single agent, at 5 µM",41.8%
same,inhibition,"[10]; BGB IC20 combo, at 0.005 µM",-11.5%
same,inhibition,"[10]; BGB IC40 combo, at 0.005 µM",-4.35%
same,inhibition,"[10]; BGB IC40 combo, at 0.05 µM",23.2%
same,inhibition,[10]; at 0.5 µM,-24.7% (inactive)
same,inhibition,"[10]; cisplatin combo, at 0.05 µM",19.5%
same,inhibition,"[10]; cisplatin combo, at 0.5 µM",-38.2%
same,inhibition,"[10]; cisplatin combo, at 5 µM",-5.64%
same,inhibition,"[10]; measured here: 5 uM single agent, at 5 µM",-13.9%
same,inhibition,[11]; at 0.5 µM,-13.9% (inactive)
same,inhibition,[11]; [20],-36.6%
same,inhibition,[11]; [23],-17.4%
same,inhibition,"[11]; measured here: combination with cisplatin, at 5 µM",75.4%
same,inhibition,[12]; at 0.5 µM,3.06% (inactive)
same,inhibition,"[12]; measured here: with BGB IC20, at 0.5 µM",23.1%
same,inhibition,"[12]; measured here: with BGB IC20, at 5 µM",53.4%
same,inhibition,"[12]; measured here: with cisplatin IC20, at 0.5 µM",-11.1%
same,inhibition,"[12]; measured here: with cisplatin IC20, at 5 µM",56.6%
same,inhibition,"[12]; single agent, at 5 µM",37.1%
same,inhibition,[13]; at 0.5 µM,-31.5% (inactive)
same,inhibition,"[13]; measured here: combination with BGB at IC20, at 0.5 µM",-48.1%
same,inhibition,"[13]; measured here: combination with cisplatin at IC20, at 0.5 µM",-8.49%
same,inhibition,[14]; at 0.5 µM,-2.82% (inactive)
same,inhibition,"[14]; measured here: combo with BGB at IC20, at 0.5 µM",-7.4%
same,inhibition,"[14]; measured here: combo with cisplatin at IC20, at 0.5 µM",-4.11%
same,inhibition,[15]; at 0.5 µM,0.73% (inactive)
same,inhibition,"[15]; measured here: inhibition with BGB combination, at 0.05 µM",-12.2%
same,inhibition,"[15]; measured here: inhibition with cisplatin combination, at 0.05 µM",-6.67%
same,inhibition,[16]; at 0.5 µM,-2.64% (inactive)
same,inhibition,"[16]; measured here: BGB combination, at 0.5 µM",6.02%
same,inhibition,"[16]; measured here: BGB combination, at 5 µM",12.4%
same,inhibition,"[16]; measured here: cisplatin combination, at 0.5 µM",-26.9%
same,inhibition,"[16]; measured here: cisplatin combination, at 5 µM",14.4%
same,inhibition,[17]; at 0.5 µM,25.3% (inactive)
same,inhibition,"[17]; cisplatin combination, at 0.5 µM",14.2%
same,inhibition,"[17]; cisplatin combination, at 5 µM",63.9%
same,inhibition,"[17]; measured here: BGB IC40 combination 0.05 uM, at 0.05 µM",-33.4%
same,inhibition,"[17]; single agent, at 5 µM",40.7%
same,inhibition,[18]; at 0.5 µM,16.2% (inactive)
same,inhibition,"[18]; cisplatin combo, at 5 µM",82.6%
same,inhibition,"[18]; measured here: BGB IC40 combination, at 0.05 µM",-4.7%
same,inhibition,[18]; [23],20.8%
same,inhibition,"[18]; single agent, at 5 µM",47.6%
same,inhibition,[19]; at 0.5 µM,35.2% (inactive)
same,inhibition,[19]; [21],11.6%
same,inhibition,[19]; [22],46.2%
same,inhibition,"[19]; single agent, at 0.05 µM",-7.31%
same,inhibition,"[19]; single agent, at 5 µM",44%
